Test results published in ChEMBL document CHEMBL1961873, “Compounds: GSK PKIS; Assays: Nanosyn kinase panel” (2012).

Tests used:
[1] = molecular target: Fibroblast growth factor receptor 4 (Homo sapiens) (UniProt P22455); conditions: at 1 µM;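 also: reported figure is the averaged percent inhibition of FGFR4, from the GSK PKIS kinase screening panel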
[2] = molecular target: Tyrosine-protein kinase Fgr (Homo sapiens) (UniProt P09769); conditions: at 0.1 µM
[3] = molecular target: Tyrosine-protein kinase Fgr (Homo sapiens) (UniProt P09769); conditions: at 1 µM
[4] = molecular target: Vascular endothelial growth factor receptor 1 (Homo sapiens) (UniProt P17948); conditions: at 0.1 µM
[5] = molecular target: Vascular endothelial growth factor receptor 1 (Homo sapiens) (UniProt P17948); conditions: at 1 µM
[6] = molecular target: Receptor-type tyrosine-protein kinase FLT3 (Homo sapiens) (UniProt P36888); conditions: at 0.1 µM
[7] = molecular target: Receptor-type tyrosine-protein kinase FLT3 (Homo sapiens) (UniProt P36888); conditions: at 1 µM
[8] = system: T1, Receptor-type tyrosine-protein kinase FLT3 (Homo sapiens), P36888 [D835Y]; conditions: at 0.1 µM
T1 sequence (whole entry): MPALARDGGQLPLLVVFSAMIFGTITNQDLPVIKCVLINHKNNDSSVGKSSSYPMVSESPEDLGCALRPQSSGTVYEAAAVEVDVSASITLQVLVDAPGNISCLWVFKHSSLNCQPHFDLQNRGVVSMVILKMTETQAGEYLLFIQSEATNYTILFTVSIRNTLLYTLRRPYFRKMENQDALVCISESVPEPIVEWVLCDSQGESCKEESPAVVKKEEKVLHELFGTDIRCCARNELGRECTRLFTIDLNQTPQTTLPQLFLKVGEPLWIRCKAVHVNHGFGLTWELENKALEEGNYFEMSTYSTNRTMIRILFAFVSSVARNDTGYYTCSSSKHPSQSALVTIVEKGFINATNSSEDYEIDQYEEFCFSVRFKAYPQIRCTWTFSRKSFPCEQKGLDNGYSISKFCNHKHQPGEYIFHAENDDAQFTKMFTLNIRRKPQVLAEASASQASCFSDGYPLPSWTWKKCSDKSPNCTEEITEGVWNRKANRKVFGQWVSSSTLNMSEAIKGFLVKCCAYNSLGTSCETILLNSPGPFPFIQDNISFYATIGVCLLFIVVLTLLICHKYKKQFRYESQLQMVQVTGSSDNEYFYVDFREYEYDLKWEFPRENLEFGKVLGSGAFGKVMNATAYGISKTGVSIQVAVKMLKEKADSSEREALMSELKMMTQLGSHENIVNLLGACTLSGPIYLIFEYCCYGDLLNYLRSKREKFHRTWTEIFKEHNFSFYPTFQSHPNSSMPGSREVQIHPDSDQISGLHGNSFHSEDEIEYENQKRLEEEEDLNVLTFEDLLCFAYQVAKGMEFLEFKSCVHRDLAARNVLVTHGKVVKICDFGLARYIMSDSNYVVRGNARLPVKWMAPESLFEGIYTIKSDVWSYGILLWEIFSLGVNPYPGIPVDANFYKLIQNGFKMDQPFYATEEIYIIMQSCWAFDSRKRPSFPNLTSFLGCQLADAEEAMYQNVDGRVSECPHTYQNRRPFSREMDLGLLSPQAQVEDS

[9] = molecular target: Non-receptor tyrosine-protein kinase TYK2 (Homo sapiens) (UniProt P29597); conditions: at 1 µM;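 also: values are mean percent inhibition of TYK2 kinase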
Sequence of Non-receptor tyrosine-protein kinase TYK2 (Homo sapiens) (P29597 whole entry): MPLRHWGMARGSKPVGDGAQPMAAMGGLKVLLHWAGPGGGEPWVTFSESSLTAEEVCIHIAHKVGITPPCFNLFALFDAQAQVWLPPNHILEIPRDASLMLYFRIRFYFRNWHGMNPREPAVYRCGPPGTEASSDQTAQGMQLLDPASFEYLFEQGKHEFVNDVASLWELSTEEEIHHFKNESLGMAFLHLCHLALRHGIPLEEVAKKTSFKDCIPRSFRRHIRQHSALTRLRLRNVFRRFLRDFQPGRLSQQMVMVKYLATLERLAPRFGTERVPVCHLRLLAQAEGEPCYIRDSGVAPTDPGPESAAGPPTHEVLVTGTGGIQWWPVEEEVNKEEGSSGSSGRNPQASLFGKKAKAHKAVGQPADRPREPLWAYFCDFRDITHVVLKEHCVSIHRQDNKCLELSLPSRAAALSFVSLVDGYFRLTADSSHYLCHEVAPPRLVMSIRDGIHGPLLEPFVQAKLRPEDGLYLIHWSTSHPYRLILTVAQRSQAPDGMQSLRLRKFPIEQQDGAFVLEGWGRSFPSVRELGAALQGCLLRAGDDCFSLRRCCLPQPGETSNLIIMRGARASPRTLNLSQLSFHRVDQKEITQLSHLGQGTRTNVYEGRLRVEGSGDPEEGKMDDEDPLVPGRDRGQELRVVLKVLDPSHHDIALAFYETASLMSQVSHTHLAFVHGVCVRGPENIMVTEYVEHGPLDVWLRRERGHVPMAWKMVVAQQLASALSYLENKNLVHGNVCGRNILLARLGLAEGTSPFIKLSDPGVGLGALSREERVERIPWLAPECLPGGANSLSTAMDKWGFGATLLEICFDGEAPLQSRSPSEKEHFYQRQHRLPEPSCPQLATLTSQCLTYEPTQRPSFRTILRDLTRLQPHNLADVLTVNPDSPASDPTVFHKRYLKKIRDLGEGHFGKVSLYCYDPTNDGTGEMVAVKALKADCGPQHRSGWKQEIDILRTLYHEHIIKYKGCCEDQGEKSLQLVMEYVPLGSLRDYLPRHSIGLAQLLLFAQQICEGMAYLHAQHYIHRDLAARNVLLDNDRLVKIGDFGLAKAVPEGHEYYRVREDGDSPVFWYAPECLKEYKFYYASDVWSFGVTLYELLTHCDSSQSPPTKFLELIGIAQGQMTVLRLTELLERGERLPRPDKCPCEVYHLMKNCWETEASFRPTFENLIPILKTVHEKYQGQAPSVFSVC

[10] = molecular target: T2, Tyrosine-protein kinase receptor TYRO3 (Homo sapiens) (UniProt Q06418); conditions: at 0.1 µM
T2 sequence (whole entry): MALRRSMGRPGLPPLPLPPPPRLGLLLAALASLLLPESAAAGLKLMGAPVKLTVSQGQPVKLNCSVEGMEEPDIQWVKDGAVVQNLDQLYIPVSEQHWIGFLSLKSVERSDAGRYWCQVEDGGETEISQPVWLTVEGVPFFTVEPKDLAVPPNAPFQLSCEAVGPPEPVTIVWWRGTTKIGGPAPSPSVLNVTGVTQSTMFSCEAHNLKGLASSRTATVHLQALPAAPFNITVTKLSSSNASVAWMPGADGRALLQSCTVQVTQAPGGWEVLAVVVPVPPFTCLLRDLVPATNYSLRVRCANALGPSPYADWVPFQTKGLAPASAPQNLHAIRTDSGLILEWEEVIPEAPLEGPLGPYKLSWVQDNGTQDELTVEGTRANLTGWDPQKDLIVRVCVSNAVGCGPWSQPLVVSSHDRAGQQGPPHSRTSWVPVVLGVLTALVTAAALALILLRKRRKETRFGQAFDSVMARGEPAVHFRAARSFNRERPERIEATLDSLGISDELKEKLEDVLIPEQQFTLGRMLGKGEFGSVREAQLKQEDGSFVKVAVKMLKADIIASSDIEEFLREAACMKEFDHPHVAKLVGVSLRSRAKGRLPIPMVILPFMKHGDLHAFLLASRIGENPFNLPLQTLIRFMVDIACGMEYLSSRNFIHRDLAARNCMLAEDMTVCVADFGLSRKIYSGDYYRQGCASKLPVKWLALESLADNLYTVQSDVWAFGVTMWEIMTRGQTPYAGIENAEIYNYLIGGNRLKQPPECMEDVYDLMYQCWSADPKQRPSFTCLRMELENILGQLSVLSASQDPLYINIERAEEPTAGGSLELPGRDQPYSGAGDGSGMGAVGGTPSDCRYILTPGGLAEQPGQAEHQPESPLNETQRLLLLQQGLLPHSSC

[11] = molecular target: T2, Tyrosine-protein kinase receptor TYRO3 (Homo sapiens); conditions: at 1 µM
[12] = molecular target: Tyrosine-protein kinase Yes (Homo sapiens) (UniProt P07947); conditions: at 0.1 µM
Sequence of Tyrosine-protein kinase Yes (Homo sapiens) (P07947 2-543 limits assumed): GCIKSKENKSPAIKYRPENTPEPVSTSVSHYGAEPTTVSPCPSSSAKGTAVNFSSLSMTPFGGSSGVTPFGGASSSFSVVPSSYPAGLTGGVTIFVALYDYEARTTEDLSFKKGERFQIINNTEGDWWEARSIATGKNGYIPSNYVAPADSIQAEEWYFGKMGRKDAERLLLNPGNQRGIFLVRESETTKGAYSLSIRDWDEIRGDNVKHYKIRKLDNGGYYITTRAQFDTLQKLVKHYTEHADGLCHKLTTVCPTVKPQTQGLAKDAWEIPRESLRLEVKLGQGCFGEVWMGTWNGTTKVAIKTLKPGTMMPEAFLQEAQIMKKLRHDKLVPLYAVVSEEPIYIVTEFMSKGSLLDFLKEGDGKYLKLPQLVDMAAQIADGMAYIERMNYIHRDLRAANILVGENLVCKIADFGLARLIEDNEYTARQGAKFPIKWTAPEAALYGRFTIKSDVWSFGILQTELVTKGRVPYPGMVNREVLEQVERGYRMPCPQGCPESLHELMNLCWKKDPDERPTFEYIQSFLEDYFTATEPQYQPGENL

[13] = molecular target: Tyrosine-protein kinase Yes (Homo sapiens) (UniProt P07947); conditions: at 1 µM
[14] = molecular target: T3, Tyrosine-protein kinase ZAP-70 (Homo sapiens) (UniProt P43403); conditions: at 0.1 µM
T3 sequence (whole entry): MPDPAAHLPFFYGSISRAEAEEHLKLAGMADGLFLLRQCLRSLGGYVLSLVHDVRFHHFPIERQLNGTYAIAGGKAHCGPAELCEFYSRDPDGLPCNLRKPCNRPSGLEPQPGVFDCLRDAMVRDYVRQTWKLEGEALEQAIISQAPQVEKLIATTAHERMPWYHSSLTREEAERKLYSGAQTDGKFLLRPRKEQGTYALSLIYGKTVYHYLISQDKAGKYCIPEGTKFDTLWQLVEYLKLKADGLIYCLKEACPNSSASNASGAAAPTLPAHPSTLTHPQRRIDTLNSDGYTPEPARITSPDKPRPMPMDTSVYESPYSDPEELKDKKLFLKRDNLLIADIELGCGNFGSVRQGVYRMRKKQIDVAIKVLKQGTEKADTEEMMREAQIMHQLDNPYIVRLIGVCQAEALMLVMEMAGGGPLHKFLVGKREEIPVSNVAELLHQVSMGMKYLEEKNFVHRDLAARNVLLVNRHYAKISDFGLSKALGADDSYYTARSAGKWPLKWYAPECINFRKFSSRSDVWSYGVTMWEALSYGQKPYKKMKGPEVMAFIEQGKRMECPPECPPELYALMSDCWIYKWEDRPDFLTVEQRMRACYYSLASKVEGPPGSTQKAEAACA

[15] = molecular target: T3, Tyrosine-protein kinase ZAP-70 (Homo sapiens); conditions: at 1 µM
[16] = molecular target: Serine/threonine-protein kinase B-raf (Homo sapiens) (UniProt P15056); conditions: at 0.1 µM
Sequence of Serine/threonine-protein kinase B-raf (Homo sapiens) (P15056 whole entry): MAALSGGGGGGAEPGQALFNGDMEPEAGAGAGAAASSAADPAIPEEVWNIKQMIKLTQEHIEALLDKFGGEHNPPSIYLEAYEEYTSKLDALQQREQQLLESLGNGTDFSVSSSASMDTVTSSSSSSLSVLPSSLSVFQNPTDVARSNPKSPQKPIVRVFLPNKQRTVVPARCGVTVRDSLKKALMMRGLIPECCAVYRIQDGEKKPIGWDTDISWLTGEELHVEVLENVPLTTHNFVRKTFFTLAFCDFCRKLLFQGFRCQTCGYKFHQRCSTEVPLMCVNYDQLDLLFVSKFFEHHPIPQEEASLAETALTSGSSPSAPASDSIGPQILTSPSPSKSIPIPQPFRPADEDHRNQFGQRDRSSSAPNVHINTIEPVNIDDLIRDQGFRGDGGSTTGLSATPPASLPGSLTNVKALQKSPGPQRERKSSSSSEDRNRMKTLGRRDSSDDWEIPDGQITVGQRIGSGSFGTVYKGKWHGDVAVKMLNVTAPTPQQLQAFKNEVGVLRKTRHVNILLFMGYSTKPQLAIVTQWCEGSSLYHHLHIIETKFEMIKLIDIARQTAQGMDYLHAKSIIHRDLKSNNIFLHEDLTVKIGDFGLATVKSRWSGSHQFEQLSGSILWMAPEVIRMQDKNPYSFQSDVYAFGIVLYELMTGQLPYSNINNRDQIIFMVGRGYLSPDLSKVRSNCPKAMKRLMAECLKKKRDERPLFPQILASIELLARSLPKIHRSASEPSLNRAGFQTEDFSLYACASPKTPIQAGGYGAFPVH

[17] = molecular target: Serine/threonine-protein kinase B-raf (Homo sapiens) (UniProt P15056); conditions: at 1 µM
[18] = system: Serine/threonine-protein kinase B-raf (Homo sapiens), P15056 [V600E]; conditions: at 0.1 µM
Sequence of Serine/threonine-protein kinase B-raf (Homo sapiens), P15056 [V600E] (P15056 whole entry V600E): as the sequence (P15056 whole entry) above, with V600E counted along it

[19] = system: Serine/threonine-protein kinase B-raf (Homo sapiens), P15056 [V600E]; conditions: at 1 µM
[20] = molecular target: RAF proto-oncogene serine/threonine-protein kinase (Homo sapiens) (UniProt P04049); conditions: at 0.1 µM;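 also: values are mean CRAF kinase inhibition from profiling of the GSK Published Kinase Inhibitor Set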
Sequence of RAF proto-oncogene serine/threonine-protein kinase (Homo sapiens) (P04049 whole entry): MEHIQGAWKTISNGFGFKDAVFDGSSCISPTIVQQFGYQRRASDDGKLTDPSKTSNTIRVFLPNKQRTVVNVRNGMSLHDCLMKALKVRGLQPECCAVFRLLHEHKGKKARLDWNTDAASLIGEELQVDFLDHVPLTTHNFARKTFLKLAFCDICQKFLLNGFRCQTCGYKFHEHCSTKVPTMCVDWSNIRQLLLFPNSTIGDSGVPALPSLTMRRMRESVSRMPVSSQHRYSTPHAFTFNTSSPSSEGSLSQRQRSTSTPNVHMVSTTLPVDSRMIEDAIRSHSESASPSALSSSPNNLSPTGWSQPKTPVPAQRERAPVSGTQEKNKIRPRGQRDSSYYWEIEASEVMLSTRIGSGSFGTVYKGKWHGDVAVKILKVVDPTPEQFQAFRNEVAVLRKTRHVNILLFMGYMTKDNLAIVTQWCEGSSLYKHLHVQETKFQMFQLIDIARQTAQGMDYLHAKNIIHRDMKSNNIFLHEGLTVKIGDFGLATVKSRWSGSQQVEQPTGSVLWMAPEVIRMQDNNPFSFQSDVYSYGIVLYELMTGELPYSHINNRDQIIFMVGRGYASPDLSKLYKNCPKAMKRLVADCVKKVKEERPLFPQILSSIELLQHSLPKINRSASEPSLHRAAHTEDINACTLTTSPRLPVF

Sequence of Tyrosine-protein kinase Fgr (Homo sapiens) (P09769 2-529 limits assumed): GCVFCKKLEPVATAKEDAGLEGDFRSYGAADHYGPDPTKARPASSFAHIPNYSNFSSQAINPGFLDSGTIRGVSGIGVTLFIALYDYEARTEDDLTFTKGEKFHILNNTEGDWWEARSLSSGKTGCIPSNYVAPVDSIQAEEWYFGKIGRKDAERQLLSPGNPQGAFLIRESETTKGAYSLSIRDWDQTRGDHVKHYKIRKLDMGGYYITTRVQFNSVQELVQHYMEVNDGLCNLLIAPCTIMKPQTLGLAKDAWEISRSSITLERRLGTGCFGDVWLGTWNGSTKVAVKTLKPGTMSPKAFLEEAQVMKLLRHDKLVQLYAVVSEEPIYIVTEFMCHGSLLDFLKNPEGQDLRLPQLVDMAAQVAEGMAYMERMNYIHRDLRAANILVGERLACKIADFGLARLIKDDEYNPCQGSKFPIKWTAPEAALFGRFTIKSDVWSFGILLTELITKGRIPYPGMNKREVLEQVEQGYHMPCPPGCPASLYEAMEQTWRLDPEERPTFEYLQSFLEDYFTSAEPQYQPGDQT
Sequence of Fibroblast growth factor receptor 4 (Homo sapiens) (P22455 22-802 limits assumed): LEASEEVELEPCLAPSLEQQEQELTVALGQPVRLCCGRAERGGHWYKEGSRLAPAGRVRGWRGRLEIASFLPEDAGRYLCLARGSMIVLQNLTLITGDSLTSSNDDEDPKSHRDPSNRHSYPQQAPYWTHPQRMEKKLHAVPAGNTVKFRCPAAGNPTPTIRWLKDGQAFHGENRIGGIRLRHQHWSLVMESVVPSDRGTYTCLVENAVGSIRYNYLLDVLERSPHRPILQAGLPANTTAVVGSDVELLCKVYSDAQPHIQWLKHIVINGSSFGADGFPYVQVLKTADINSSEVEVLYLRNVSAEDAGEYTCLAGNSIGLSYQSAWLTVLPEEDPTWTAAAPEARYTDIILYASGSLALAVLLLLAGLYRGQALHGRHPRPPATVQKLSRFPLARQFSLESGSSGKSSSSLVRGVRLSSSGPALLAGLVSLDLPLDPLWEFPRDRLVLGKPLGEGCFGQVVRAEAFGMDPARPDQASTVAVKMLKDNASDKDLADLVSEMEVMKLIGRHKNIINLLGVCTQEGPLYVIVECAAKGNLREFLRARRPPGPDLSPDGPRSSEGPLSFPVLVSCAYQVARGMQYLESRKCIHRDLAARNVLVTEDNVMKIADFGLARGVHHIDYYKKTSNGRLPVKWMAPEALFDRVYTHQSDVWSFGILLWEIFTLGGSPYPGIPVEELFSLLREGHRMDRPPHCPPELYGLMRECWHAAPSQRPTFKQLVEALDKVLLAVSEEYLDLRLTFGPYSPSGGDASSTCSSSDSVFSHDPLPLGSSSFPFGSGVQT

Structure (SMILES)	inhibition [1] [%]	inhibition [2] [%]	inhibition [3] [%]	inhibition [4] [%]	inhibition [5] [%]	inhibition [6] [%]	inhibition [7] [%]	inhibition [8] [%]	inhibition [9] [%]	inhibition [10] [%]	inhibition [11] [%]	inhibition [12] [%]	inhibition [13] [%]	inhibition [14] [%]	inhibition [15] [%]	inhibition [16] [%]	inhibition [17] [%]	inhibition [18] [%]	inhibition [19] [%]	inhibition [20] [%]
CC1=C(C(=O)Nc2ccc3[nH]ncc3c2)C(c2ccc(F)cc2)NC(=O)N1 (stereo unspecified)	7.73	0.15	0.7	-0.38	2.35	0.82	0.62	-0.62	26.3	1.55	2.1	2.93	3.94	2.76	1.91	3.64	5.71	2.81	6.38	1.97
Fc1cccc(COc2ccc(Nc3ncnc4sc(-c5cccs5)cc34)cc2Cl)c1	3.41	1.43	3.69	-0.58	3.56	0.38	3.27	-2.12	1.15	0.54	1.15	0.57	1.28	-1.83	1.54	1.35	2.73	1.62	1.65	1.45
O=C1NC(=O)C(c2ccc(Cl)cc2)=C1Nc1ccc(Cl)c(C(=O)O)c1	1.95	0.15	2.1	0.79	2.99	-0.57	1.93	-7.38	0.43	-0.81	-3.28	-3.3	0.94	-3.81	-2.06	-1.66	-3.28	-4	-3.77	-4.76
O=C1NC(=O)C(c2cccc(Cl)c2)=C1Nc1ccc(O)c(Cl)c1	2.43	-2.2	3.74	0.72	1.36	-1.02	0.95	-6.93	20	-0.43	0.29	2.84	2.76	1.5	2.74	1.14	6	0.91	7.11	0.68
COc1cc2ncn(-c3cc(O[C@H](C)c4ccccc4Cl)c(C(N)=O)s3)c2cc1OC	8.7	8.54	17.3	4.8	26.2	6.07	24.8	5.85	-0.12	7.57	37.6	4.24	17.8	2.5	7.57	4.31	3.59	4.51	3.77	1.34
Nc1nc(-c2ccccn2)c(-c2ccc3ncccc3n2)s1	0.28	1.09	2.08	0.57	5.82	8.03	2.99	-0.61	-1.33	1.89	2.67	-0.44	0.23	0.82	0.6	3.55	7.22	3.63	5.74	2.42
NC(=O)c1ccc(-c2nc(-c3ccccn3)c(-c3ccc4c(c3)OCO4)[nH]2)cc1	-0.14	3.69	5.27	-0.48	-1	1.89	2.37	1.11	-0.31	2.08	1.12	2.51	7.17	0.96	-2.34					-6.15
